In PubChem BioAssay AID1159580 (chemical genetic matrix, 2015):
Where “and” joins values, the source holds several entries; their conditions need not be identical. Identical values can stand only once. Screen size: about 5,500 compounds; about 2,000 (36%) were called active. Inconclusive results (about 18%) are left out. Rule as the data show it: active = normalized growth mostly below about 0.91 (no sharp cut-off); inconclusive = no clear call, values can overlap the other calls; inactive = mostly above about 0.92. The list shows a part of the results.

Assay: chemical genetic growth profiling, strain panel (AID 1159580);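 also: tested at 20 µM; growth read once vehicle control cultures reached saturation at 30 °C; 1 = growth at the plate median or of vehicle wells; lower values mean less growth of the strain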
Conditions: S. cerevisiae deletion strains, growth OD

Measured: normalized growth

COc1cc2c(cc1OC)C(=O)C(CC1CCN(Cc3ccccc3)CC1)C2 (stereo not given)
inactive: locus YAL013W, strain DEP1, stronger effect = lower value 0.953 | locus YAL021C, strain ccr4, stronger effect = lower value 0.942 | locus YAL030W, strain snc1, stronger effect = lower value 1.01 | locus YBL061C, strain skt5, stronger effect = lower value 0.974 | locus YBR009C, strain hhf1, stronger effect = lower value 0.975 | locus YBR021W, strain FUR4, stronger effect = lower value 1.03 | locus YBR023C, strain chs3, stronger effect = lower value 0.988 | locus YBR171W, strain sec66, stronger effect = lower value 1.03 | locus YBR229C, strain ROT2, stronger effect = lower value 1.01 | locus YBR279W, strain paf1, stronger effect = lower value 0.972 | locus YCL011C, strain gbp2, stronger effect = lower value 0.978 | locus YCL016C, strain dcc1, stronger effect = lower value 0.986 | locus YCL029C, strain bik1, stronger effect = lower value 0.989 | locus YCL061C, strain MRC1, stronger effect = lower value 0.967 | locus YCL069W, strain vba3, stronger effect = lower value 1.02 | locus YCR088W, strain abp1, stronger effect = lower value 1.01 | locus YDL005C, strain med2, stronger effect = lower value 1.03 | locus YDL035C, strain GPR1, stronger effect = lower value 0.869 | locus YDL040C, strain nat1, stronger effect = lower value 0.981 | locus YDL101C, strain DUN1, stronger effect = lower value 0.948 | locus YDL185W, strain tfp1, stronger effect = lower value 0.998 | locus YDL192W, strain arf1, stronger effect = lower value 0.926 | locus YDR001C, strain nth1, stronger effect = lower value 1.02 | locus YDR069C, strain doa4, stronger effect = lower value 0.935 | locus YDR150W, strain NUM1, stronger effect = lower value 0.977 | locus YDR159W, strain sac3, stronger effect = lower value 0.953 | locus YDR195W, strain ref2 1.08 | locus YDR297W, strain sur2, stronger effect = lower value 0.989 | locus YDR334W, strain swr1, stronger effect = lower value 1.02 | locus YDR335W, strain msn5, stronger effect = lower value 0.999 | locus YDR388W, stronger effect = lower value 0.998 | locus YDR392W, strain spt3, stronger effect = lower value 1.09 | locus YEL003W, strain gim4, stronger effect = lower value 0.988 | locus YEL037C, strain rad23, stronger effect = lower value 1.02 | locus YEL061C, strain CIN8 (second series), stronger effect = lower value 1.04 | locus YEL061C, strain CIN8, stronger effect = lower value 1.06 | locus YER015W, strain faa2, stronger effect = lower value 0.947 | locus YER016W, strain bim1, stronger effect = lower value 1 | locus YER110C, stronger effect = lower value 0.992 | locus YER111C, strain swi4, stronger effect = lower value 1.02 | locus YER155C, strain BEM2 (second series), stronger effect = lower value 1.02 | locus YER155C, strain BEM2, stronger effect = lower value 1.01 | locus YFR010W, strain ubp6, stronger effect = lower value 1.03 | locus YGL078C, strain dbp3, stronger effect = lower value 0.976 | locus YGL086W, strain mad1, stronger effect = lower value 0.954 | locus YGL167C, strain pmr1, stronger effect = lower value 0.961 | locus YGL173C, strain kem1, stronger effect = lower value 1.01 | locus YGL227W, strain vid30, stronger effect = lower value 1.06 | locus YGL240W, strain doc1, stronger effect = lower value 0.994 | locus YHR013C, strain ard1, stronger effect = lower value 0.955 | locus YHR027C, strain rpn1, stronger effect = lower value 0.99 | locus YHR030C, strain SLT2, stronger effect = lower value 0.94 and 0.973 | locus YHR079C, strain IRE1 (second series), stronger effect = lower value 0.951 | locus YHR079C, strain IRE1, stronger effect = lower value 0.949 | locus YHR094C, strain hxt1, stronger effect = lower value 1 | locus YHR142W, strain chs7, stronger effect = lower value 0.919 | locus YHR200W, strain rpn10, stronger effect = lower value 0.973 | locus YIL066C, strain RNR3, stronger effect = lower value 0.896 | locus YIL073C, strain SPO22, stronger effect = lower value 0.904 | locus YIL125W, strain kgd1, stronger effect = lower value 1.01 | locus YIR030C, strain dcg1, stronger effect = lower value 0.985 | locus YJL092W, strain hpr5, stronger effect = lower value 1.02 | locus YJL095W, strain BCK1 (second series), stronger effect = lower value 0.994 | locus YJL115W, strain asf1, stronger effect = lower value 1.02 | locus YJL129C, strain trk1, stronger effect = lower value 0.896 | locus YJL134W, strain LCB3, stronger effect = lower value 0.996 | locus YJL154C, strain vps35, stronger effect = lower value 1.01 | locus YJL164C, strain tpk1, stronger effect = lower value 1 | locus YJL166W, strain qcr8, stronger effect = lower value 0.931 | locus YJL168C, strain set2, stronger effect = lower value 0.998 | locus YJL187C, strain SWE1, stronger effect = lower value 0.975 | locus YJR043C, strain POL32, stronger effect = lower value 0.872
active: locus YAL026C, strain drs2, stronger effect = lower value 0.606 | locus YDL074C, strain BRE1, stronger effect = lower value 0.734 | locus YDL134C, strain PPH21, stronger effect = lower value 0.798 | locus YDR101C, strain arx1, stronger effect = lower value 0.904 | locus YDR137W, strain rgp1, stronger effect = lower value 0.627 | locus YDR162C, strain NBP2, stronger effect = lower value 0.807 | locus YDR318W, strain mcm21, stronger effect = lower value 0.913 | locus YDR502C, strain sam2, stronger effect = lower value 0.834 | locus YER167W, strain BCK2, stronger effect = lower value 0.829 | locus YGL248W, strain PDE1, stronger effect = lower value 0.818 | locus YGL253W, strain hxk2, stronger effect = lower value 0.891 | locus YGR078C, strain PAC10, stronger effect = lower value 0.821 | locus YGR135W, strain pre9, stronger effect = lower value 0.787 | locus YGR229C, strain SMI1, stronger effect = lower value 0.523 | locus YGR252W, strain gcn5, stronger effect = lower value 0.742 | locus YHR129C, strain ARP1, stronger effect = lower value 0.876 | locus YJL187C, strain SWE1 (second series), stronger effect = lower value 0.849
0.657 (active) and 1.01 (inactive): locus YJL095W, strain BCK1, stronger effect = lower value
